The full list was thinned out, with hits kept by preference.
Glioma ERSR ind: induces the endoplasmic reticulum stress response in human glioma cells | Potency, µM, for inactives: at the highest dose activation, most hits filed as activators | U87-MG GRP78 promoter luciferase reporter, 16 h | 420,000 compounds, 0.02% hits; also: series mostly up to about 76 µM; % of control where 0% means no effect; nearly all actives have a fitted effect of over 35% in size
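Stably transfected U87-MG glioma cells carrying a GRP78-based luciferase sensor; 16 h compound incubation. Luminescence end-point read 10 min after Bright-Glo addition at room temperature.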
VDR inhibitor: vitamin D3 receptor (human) inhibition; 400,000 compounds, 0.93% hits; AID 504847; P11473; Potency, µM, inactives show max response, negative = inhibition, most hits filed as inhibitors; VDR-SRC2-3 peptide fluorescence polarization, 2 h; also: % is scaled to controls: 0 for no effect and ±100 for the full control effect
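Signal is fluorescence polarization, reporting how far test compounds block the interaction of VDR with the SRC2-3 coregulator peptide after a 2 h room-temperature incubation.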
G9a block: G9a (human) methyltransferase inhibition | Q96KQ7 | G9a H3K9 monomethylation, AlphaScreen, 2 h | Potency, µM (highest dose often 102 µM), for the others: at the top dose activity, negative = inhibition, usual class: inhibitors | 350,000 compounds, 8.8% hits | AID 504332; also: % is scaled to controls: 0 for no effect and ±100 for the full control effect; nearly all actives have a fitted effect of over 75% in size
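Signal arises when biotinylated H3K9 peptide, once monomethylated, bridges streptavidin donor and antibody-captured acceptor beads. Enzyme at 20 nM was preincubated 15 min with test compounds; peptide 500 nM and SAM 20 uM then reacted for 2 h.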
Sfp PPTase inh: blocks B. subtilis Sfp PPTase activity; Q9F4F7; Biochemical Sfp PPTase activity, qHTS; Potency, µM, inactives show largest response in the series, negative = inhibition, most hits filed as inhibitors; 310,000 compounds, 3.5% hits; AID 1490;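 also: the enzyme is Sfp with the accession as filed and its product quenches rhodamine fluorescence; 0% = enzyme reaction without inhibitor and -100% = no enzyme wells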
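Compounds were incubated with enzyme (final 15 nM) for 15 min at room temperature before substrate addition started the reaction. Fluorescence at 525 nm excitation, 598 nm emission was recorded immediately and after 30 minutes.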
12-LOX inh: ALOX12 (human) lipoxygenase inhibition; purified 12hLO, xylenol orange hydroperoxide absorbance; Potency, µM (titrated, usually from 108 µM), for inactives: at the top dose activity change, negative = inhibition, actives largely listed as inhibitors; 580,000 compounds, 1.1% hits; AID 1671190; also: % is scaled to controls: 0 for no effect and ±100 for the full control effect
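Purified human 12hLO at 150 nM in 25 mM Hepes, 0.01% Triton X-100, pH 7.0, preincubated 15 min at room temperature with compound. Reaction started with 40 uM arachidonic acid, 30 min at room temperature. Hydroperoxide measured by Fe-xylenol orange, 573/405 nm absorbance ratio.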
Numbers without * were called inactive; ? = inconclusive; · = not tested or not shown; [ ] = dose if it differs, or a comment. Calls follow the shape of the dose curve; as a rule, active = well fitted curve in the direction sought with a large enough effect; inconclusive = small, poorly fitted or top-dose-only effect, or another doubt; inactive = no such curve, though single readings can be large; an effect the other way counts as inactive or inconclusive. Potency is read from the fitted curve at half-maximal effect.

SMILES | Glioma ERSR ind | VDR inhibitor | G9a block | Sfp PPTase inh | 12-LOX inh
Cc1c(Cl)c(C(F)(F)F)nn1CC(=O)Nc1c(Cl)cccc1Cl | · | · | · | · | -6%
CCOC(=O)c1ccc(N=Nc2c(C)[nH]n(-c3ccccc3)c2=O)cc1 | 5% | -7% | 4µM* | -15% | 3%
CC(C)(C)c1ccc(Nc2ccc(C(C)(C)C)cc2)cc1 | · | · | · | · | -38%
CSc1ccccc1C(=O)Nc1cccc(C)c1 | 1% | -3% | 45µM* | 10% | -23%
Cc1ccc(Nc2ncnc3c2oc2ccccc23)cc1 | -5% | -14% | -15% | -2% | 7%
N#CCCN(CCC#N)c1ccncc1 | · | · | · | · | -19%
COc1ccc(-c2noc(-c3nc(-c4cccnc4)no3)n2)cc1OC | · | · | · | · | 0%
CCOc1ccccc1C(=O)n1c(=O)oc2ccc(C(C)(C)C)cc21 | · | · | · | · | -10%
O=C(Nc1cccc(C(F)(F)F)c1)c1ccc2nc(-c3ccco3)c(-c3ccco3)nc2c1 | -6% | 20µM* | ? | 28µM* | -39%
CC(C)=NNC(=O)CN1C(=O)NC2NC(=O)NC21 (stereo unspecified) | -4% | 1% | 79µM* | -5% | -17%
COc1ccc(NC(=S)NNC(=O)C(C)n2nc(C)c([N+](=O)[O-])c2C)cc1 (stereo unspecified) | -3% | -1% | ? | 20% | 27%
Cc1cccc(OCCC(=O)OCC(=O)Nc2c(C)nn(-c3ccccc3)c2C)c1 | -1% | -6% | 35µM* | · | ·
COc1ccc(C2CC(=O)Nc3c2ncn3-c2cccc(C(F)(F)F)c2)cc1OC (stereo unspecified) | · | · | · | · | 28µM*
CC1=C(C(=O)OCc2ccccc2)C(/C=C/c2ccccc2)NC(=S)N1 (stereo unspecified) | -6% | -13% | 9%[59 µM] | 6% | 18µM*
COc1cccc(C2C(C(=O)c3sc(C)nc3C)=C(O)C(=O)N2CCN2CCOCC2)c1 (stereo unspecified) | 3% | -6% | 50µM* | -17% | ?
COc1cc(=O)n(-c2ccccc2C)nc1C(=O)Nc1cc(Cl)ccc1C | · | · | · | · | 0%
O=S(=O)(Oc1ccc2ccccc2c1)c1cccc2nsnc12 | · | · | · | · | -24%
COc1cc(-c2nc3c(c(=O)[nH]c(=O)n3Cc3ccccc3)n2C)ccc1OCc1ccccc1 | · | · | · | · | 13%
O=C(O)c1cc(I)ccc1Br | · | · | · | · | -22%
COCCN1C[C@H]2CN(Cc3ccc(C(=O)O)cc3)CCN2C1=O | · | · | · | · | 28µM*
Cc1ccc(-n2nc3c(c2NC(=O)c2c(-c4ccccc4Cl)noc2C)CSC3)cc1 | -2% | 1% | 45µM* | -26% | ·
O=C(CSCCS(=O)(=O)c1ccc(Cl)cc1)Nc1ccccc1 | -2% | 1% | 6% | 13% | 0%
O=C(O)c1ccc(CSc2nc3ccc(NC(=O)c4ccccc4C(=O)O)cc3s2)cc1 | -4% | 18% | 45µM* | -9% | -7%
COc1cc(NC(=O)CSc2nncn3c2cc2oc(C)cc23)cc(OC)c1 | · | · | · | · | 15%
CCO[C@H]1CN(C(=O)C2(c3ccc(OC)c(OC)c3)CCCC2)C[C@@H]1O | · | · | · | · | 14%
SMILES | Glioma ERSR ind | VDR inhibitor | G9a block | Sfp PPTase inh | 12-LOX inh
Cc1ccc2occ(CC(=O)N(Cc3ccc(N(C)C)cc3)C3CCS(=O)(=O)C3)c2c1 (stereo unspecified) | -1% | 11% | 10µM* | · | 0%
O=S(=O)(c1ccc(Br)s1)N1CCOc2ccc(COCc3ccccc3)cc2C1 | · | · | · | · | 0%
NC(=O)c1c(NC(=O)c2ccncc2)sc2c1CCCCCC2 | 1% | 3% | -6% | 1% | 0%
Cc1nc(-c2cn(C3CCCN(C(=O)c4cccc(C#N)c4)C3)nn2)no1 (stereo unspecified) | · | · | · | · | 11%
Cc1nnc(SCC(=O)Nc2ccccc2C(=O)NC2CC2)s1 | -2% | ? | 45µM* | -1% | 11%
CN(CC(=O)Nc1ccc(F)c(F)c1F)C(=O)c1cc(-c2ccncc2)nc2ccccc12 | -2% | 18% | 56µM* | · | -18%
Cc1c(C(=O)Nc2ccccc2C(=O)N2CCCC2)cccc1[N+](=O)[O-] | -4% | 8% | -1% | 21% | -2%
COc1ccc2c(C)c(CC(=O)Nc3ccc(C(C)=O)cc3)c(=O)oc2c1OC | · | · | · | · | 7%
CC(C)n1c(=S)[nH]c2cc(Cl)ccc21 | -4% | 12% | 10µM* | 79µM* | ?
Cc1cc(C(=O)NNC(=O)/C=C/c2ccco2)c(C)o1 | -5% | ? | 22µM* | · | 0%

Screening results deposited in PubChem BioAssay by National Center for Advancing Translational Sciences (NCATS).
